# Assay results taken from PubChem BioAssay.
# Activity calls are given as the source filed them.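 The calls were made as follows, unless noted: active = viability at or below 30% in both replicate assays; inconclusive = viability at or below 30% in just one of the two assays; inactive = the rest.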
# Assays:
# [1] = SK-BR-3 cell growth inhibitors, pilot screen, 24 h, human (AID 572;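 active = viability at or below 10% of carrier control in both of two separate runs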;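 also: compound exposure lasted between 18 and 24 h rather than exactly 24 h; 100% = carrier-treated control wells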); conditions: SK-BR-3 viability, CellTiter-Glo luminescence, at 10 µM, stronger effect = lower value
# [2] = HUVEC growth inhibition – cell-based, human, primary screen (AID 575); conditions: HUVEC proliferation, CellTiter-Glo luminescence, 72 h; at 10 µM; stronger effect = lower value;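 also: 100% = median of untreated cell wells with 0.1% DMSO on each plate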
# [3] = growth inhibitors of H69AR lung tumor, primary screen, human, duplicate replicates (AID 580;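 active = viability at or under a set limit in both replicates, limit being median viability minus 3 SD, cut at about 48% in these data, passing the limit was not always enough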;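 also: 100% = mean luminescence of untreated wells and 0% = no signal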); conditions: H69AR lung tumor cells viability, ATP luminescence, 72 h; at 10 µM; stronger effect = lower value
# [4] = reversal of MRP1-mediated doxorubicin resistance, pilot screen, H69AR cells, doxorubicin co-treatment (AID 601;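 active = viability loss from added drug above about 55%, and viability with drug at most 40%, in both replicates, limit read from the data, passing the limit was not always enough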); conditions: CellTiter-Glo, 72 h, at 10 µM; for differential viability (reversal): stronger effect = higher value
# [5] = 384-well plate pilot, post-Golgi transport modulator project, inhibition of yeast transport mutant growth (AID 636; in the data active = inhibition above about 31%); conditions: absorbance 615 nm, about 18 h, stronger effect = higher value
# [6] = growth suppression of yeast trafficking mutant, preliminary HTS, modulators of trafficking downstream of Golgi apparatus project, 1536-format plate, OD 615 nm (AID 637; in the data active = inhibition above about 30%); conditions: yeast transport mutant growth, absorbance 615 nm, 18 h; stronger effect = higher value
# [7] = H69AR cells + 2 uM doxorubicin, measured here: viability with 2 uM doxorubicin, stronger effect = lower value
# [8] = H69AR cells, compound alone cytotoxicity
Compound,viability [1],viability [2],viability [3],differential viability (reversal) ([4]; H69AR cells + 2 uM doxorubicin),"viability [4, 7] [%]","viability [4, 8] [%]",inhibition [5],inhibition [6]
O=C(CSc1nnc(-c2ccco2)n1-c1ccccc1)N1CCN(C(=O)c2ccco2)CC1,137% (inactive),80.3% (inactive),84.4% (inactive),-1.54% (inactive),85.9,84.4,-1.17% (inactive),-0.82% (inactive)
CCn1c(SCc2cc(=O)[nH]c3ccccc23)nc2c1c(=O)n(C)c(=O)n2C,95% (inactive),109% (inactive),92% (inactive),-3.81% (inactive),95.8,92,0.68% (inactive),-2.18% (inactive)
CCOC(=O)c1c(-c2ccc(C)o2)csc1NC(=O)CN1CCN(CC)CC1,87% (inactive),88.6% (inactive),80.2% (inactive),-6.44% (inactive),86.7,80.2,-7.53% (inactive),4.18% (inactive)
CC(C)NCC(O)COc1ccc(CC(N)=O)cc1 (stereo unspecified),88% (inactive),87.5% (inactive),88.1% (inactive),-0.64% (inactive),88.7,88.1,1.95% (inactive),-2.67% (inactive)
CCN(CC)CCOC(=O)C(c1ccccc1)c1ccccc1,81% (inactive),81.1% (inactive),101% (inactive),7.5% (inactive),93.2,101,-4.81% (inactive),1.67% (inactive)
CC(=O)c1ccccc1NS(=O)(=O)c1c(C)nn(-c2ccccc2)c1C,99% (inactive),77.6% (inactive),88.3% (inactive),-5% (inactive),93.3,88.3,-3.11% (inactive),-4.55% (inactive)
CCCc1cc(=O)[nH]c(Nc2ccc(OC)c(Cl)c2)n1,115% (inactive),76.1% (inactive),70.6% (inactive),-7.59% (inactive),78.2,70.6,-3.51% (inactive),4.43% (inactive)
COC(=O)c1sc(S(=O)(=O)N2CCN(c3ccccc3)CC2)c(C(=O)OC)c1C,69% (inactive),96.1% (inactive),85.6% (inactive),-1.87% (inactive),87.5,85.6,-8.63% (inactive),4% (inactive)
FC(F)Oc1cccc2cccnc12,89% (inactive),111% (inactive),94% (inactive),9.04% (inactive),84.9,94,-3.33% (inactive),-0.55% (inactive)
C=CCN(CC=C)C(=O)c1ccncc1,115% (inactive),92.8% (inactive),102% (inactive),-2.84% (inactive),104,102,0.68% (inactive),-4.84% (inactive)
Cn1ncc2c(Nc3ccccc3Br)ncnc21,109% (inactive),101% (inactive),106% (inactive),13.5% (inactive),92.8,106,-7.67% (inactive),-2.55% (inactive)
CC(c1ccco1)N(Cc1ccco1)C(=O)Nc1ccccc1 (stereo unspecified),108% (inactive),76.3% (inactive),91.2% (inactive),23.7% (inactive),67.6,91.2,1.69% (inactive),6.72% (inactive)
CC1(C)Cc2c(c(=S)nc(-c3ccccc3)n2CCO)CO1,111% (inactive),106% (inactive),87.6% (inactive),-4.25% (inactive),91.9,87.6,-1.43% (inactive),-6.72% (inactive)
CCNc1ccc(S(=O)(=O)C(F)(F)F)cc1NC(=O)C12CCC(CC1)C2,102% (inactive),102% (inactive),92.3% (inactive),-3.33% (inactive),95.7,92.3,1.78% (inactive),2% (inactive)
CN1CC=C2C(C#N)=C(N)C(C#N)(C#N)C(c3cccc(Cl)c3Cl)C2C1 (stereo unspecified),115% (inactive),69.7% (inactive),61.1% (inactive),1.02% (inactive),60.1,61.1,-4.67% (inactive),2.13% (inactive)
CCOC(=O)c1c(C)oc2ccc(NS(=O)(=O)c3ccc4c5c(cccc35)C(=O)N4)cc12,103% (inactive),76.9% (inactive),83.9% (inactive),0.75% (inactive),83.1,83.9,-7.53% (inactive),5.27% (inactive)
O=C(COc1ccc(S(=O)(=O)NC2CCCCC2)cc1)NCc1ccccn1,65% (inactive),102% (inactive),85.6% (inactive),-3% (inactive),88.6,85.6,-7.26% (inactive),2.18% (inactive)
CCOC(=O)C1CN(S(=O)(=O)c2ccc(C)cc2)CCN1S(=O)(=O)c1ccc(C)cc1 (stereo unspecified),100% (inactive),101% (inactive),84.5% (inactive),-16.3% (inactive),101,84.5,-2.6% (inactive),-1.8% (inactive)
COCCCn1c(=N)c(C(=O)NCC2CCCO2)cc2c(=O)n3cccc(C)c3nc21 (stereo unspecified),62% (inactive),93% (inactive),98.7% (inactive),5.39% (inactive),93.3,98.7,-6.8% (inactive),2.18% (inactive)

Compound,viability [1],viability [2],viability [3],differential viability (reversal) ([4]; H69AR cells + 2 uM doxorubicin),"viability [4, 7] [%]","viability [4, 8] [%]",inhibition [5],inhibition [6]
CCC(=O)c1ccc(O)cc1,96% (inactive),97% (inactive),97.1% (inactive),-3.6% (inactive),101,97.1,-0.13% (inactive),3.33% (inactive)
Cc1cc(=O)[nH]c(SCc2nc3ncccn3c2Br)n1,108% (inactive),78.4% (inactive),88.9% (inactive),-2.9% (inactive),91.8,88.9,-4.81% (inactive),-3.44% (inactive)
O=C(CN1CCCN(S(=O)(=O)c2ccc(Br)cc2)CC1)Nc1ccc2c(c1)OCO2,91% (inactive),75% (inactive),6.58% (active),-10.3% (inactive),16.9,6.58,-0.52% (inactive),3.77% (inactive)
CC(C)C[C@H](NC(=O)Nc1cccc(C(F)(F)F)c1)C(=O)O,115% (inactive),98.1% (inactive),106% (inactive),14.6% (inactive),91.8,106,-4.25% (inactive),-0.81% (inactive)
Cc1cccc(NC(=O)CC2CCC2)c1,87% (inactive),102% (inactive),99.8% (inactive),-2.9% (inactive),103,99.8,-5.75% (inactive),4.55% (inactive)
COc1cc(C(=O)Nc2cc(-c3ccccc3)[nH]n2)cc(OC)c1OC,107% (inactive),68.3% (inactive),26% (active),-45.8% (inactive),71.7,26,-4.27% (inactive),-1.27% (inactive)
O=C(NC1CC1)C1CCC(=O)N1C1CCCC1 (stereo unspecified),93% (inactive),102% (inactive),105% (inactive),16.3% (inactive),88.4,105,-1.17% (inactive),0.33% (inactive)
CN(C)C(CNC(=O)Nc1cccc(Cl)c1)c1cccnc1 (stereo unspecified),77% (inactive),96.6% (inactive),90.6% (inactive),8.96% (inactive),81.7,90.6,-3.42% (inactive),2.18% (inactive)
Clc1ccc2c(c1)C(N1CCNCC1)=Nc1ccccc1O2,73% (inactive),46% (inactive),84.4% (inactive),11.4% (inactive),73,84.4,-1.3% (inactive),-3.83% (inactive)
CCOC(=O)c1cc2sc(C)cc2n1CC(=O)Nc1cccc(C)c1C,90% (inactive),99.2% (inactive),91.2% (inactive),-3.05% (inactive),94.2,91.2,-5.81% (inactive),-5.82% (inactive)
CC(=O)OC1CSc2nc3ccccc3n2C1 (stereo unspecified),84% (inactive),111% (inactive),93.4% (inactive),7.46% (inactive),85.9,93.4,-8.11% (inactive),3.45% (inactive)
Cn1c(C(=O)NCc2cccnc2)cc2sccc21,115% (inactive),102% (inactive),93% (inactive),-2.84% (inactive),95.8,93,5.21% (inactive),11.1% (inactive)
Cc1cc(Cl)c(S(=O)(=O)Nc2ccc3c(c2)OCCO3)cc1OCC(N)=O,78% (inactive),107% (inactive),97.2% (inactive),11.7% (inactive),85.5,97.2,0.27% (inactive),4.84% (inactive)
Cc1ccc(C)c(N(CC(=O)NC2CCCC2)C(=O)CCCC(=O)Nc2ccccn2)c1,99% (inactive),81.6% (inactive),102% (inactive),13.7% (inactive),87.8,102,-1.82% (inactive),-2.95% (inactive)
CN1CCN(C(=O)c2ccc3c(=O)n(CCc4ccccc4)c(=S)[nH]c3c2)CC1,102% (inactive),66.2% (inactive),81.6% (inactive),25.3% (inactive),56.3,81.6,-1.95% (inactive),-2.46% (inactive)
N[C@@H](C(=O)N[C@@H]1C(=O)N2C(C(=O)O)=C(Cl)CS[C@H]12)c1ccccc1,108% (inactive),98% (inactive),114% (inactive),10.7% (inactive),103,114,-2.6% (inactive),4.83% (inactive)
O=C(O)c1ccc(COc2ccc(Cl)cc2)o1,92% (inactive),84.7% (inactive),98.1% (inactive),9.97% (inactive),88.1,98.1,-0.26% (inactive),-2.13% (inactive)
CCOC(=O)N1CCN(C(=O)COc2cc(=O)n(C)c3ccccc23)CC1,98% (inactive),98.2% (inactive),98.2% (inactive),16.7% (inactive),81.5,98.2,0.91% (inactive),15.9% (inactive)
